{"source": "PubChem BioAssay AID1159580", "about": "(chemical genetic matrix, 2015)", "test": "chemical genetic growth profiling, strain panel (AID 1159580);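 note: tested at 20 µM; growth read once vehicle control cultures reached saturation at 30 °C; 1 = growth at the plate median or of vehicle wells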", "settings": "growth OD", "note": "The campaign covered roughly 5,500 compounds. About 2,000 (36%) were called active. Roughly 18% stayed inconclusive and do not appear here. Some of the results follow. A number with no mark means an inactive call. Cut-off read from the data, not from the text of the source: active = normalized growth mostly below about 0.91 (no sharp cut-off); inconclusive = no clear call, values can overlap the other calls; inactive = mostly above about 0.92."}
{"molecule": "CC(C)N(C(=O)CCl)c1ccccc1", "values": [{"measurement": "normalized growth", "setting": "S. cerevisiae deletion strains, locus YJR043C, strain POL32, stronger effect = lower value", "value": 1.03}, {"measurement": "normalized growth", "setting": "S. cerevisiae deletion strains, locus YJR075W, strain HOC1, stronger effect = lower value", "value": 1.04}, {"measurement": "normalized growth", "setting": "S. cerevisiae deletion strains, locus YKL009W, strain mrt4, stronger effect = lower value", "value": 1.02}, {"measurement": "normalized growth", "setting": "S. cerevisiae deletion strains, locus YKL068W, stronger effect = lower value", "value": 1.04}, {"measurement": "normalized growth", "setting": "S. cerevisiae deletion strains, locus YKL085W, strain MDH1 (second series), stronger effect = lower value", "value": 1.03}, {"measurement": "normalized growth", "setting": "S. cerevisiae deletion strains, locus YKL085W, strain MDH1, stronger effect = lower value", "value": 1.03}, {"measurement": "normalized growth", "setting": "S. cerevisiae deletion strains, locus YKL160W, strain elf1, stronger effect = lower value", "value": 0.974}, {"measurement": "normalized growth", "setting": "S. cerevisiae deletion strains, locus YKL190W, strain CNB1, stronger effect = lower value", "value": 1.03}, {"measurement": "normalized growth", "setting": "S. cerevisiae deletion strains, locus YKR001C, strain vps1, stronger effect = lower value", "value": 1.07}, {"measurement": "normalized growth", "setting": "S. cerevisiae deletion strains, locus YKR026C, strain gcn3, stronger effect = lower value", "value": 1.01}, {"measurement": "normalized growth", "setting": "S. cerevisiae deletion strains, locus YKR091W, strain srl3, stronger effect = lower value", "value": 1.01}, {"measurement": "normalized growth", "setting": "S. cerevisiae deletion strains, locus YLL001W, strain dnm1, stronger effect = lower value", "value": 0.992}, {"measurement": "normalized growth", "setting": "S. cerevisiae deletion strains, locus YLL026W, stronger effect = lower value", "value": 1.01}, {"measurement": "normalized growth", "setting": "S. cerevisiae deletion strains, locus YLL041C, strain sdh2, stronger effect = lower value", "value": 1.02}, {"measurement": "normalized growth", "setting": "S. cerevisiae deletion strains, locus YLR027C, strain aat2, stronger effect = lower value", "value": 1.01}, {"measurement": "normalized growth", "setting": "S. cerevisiae deletion strains, locus YLR039C, strain RIC1, stronger effect = lower value", "value": 1.2}, {"measurement": "normalized growth", "setting": "S. cerevisiae deletion strains, locus YLR058C, strain SHM2, stronger effect = lower value", "value": 1.03}, {"measurement": "normalized growth", "setting": "S. cerevisiae deletion strains, locus YLR102C, strain apc9, stronger effect = lower value", "value": 1}, {"measurement": "normalized growth", "setting": "S. cerevisiae deletion strains, locus YLR221C, strain rsa3, stronger effect = lower value", "value": 1}, {"measurement": "normalized growth", "setting": "S. cerevisiae deletion strains, locus YLR258W, strain gsy2, stronger effect = lower value", "value": 0.978}, {"measurement": "normalized growth", "setting": "S. cerevisiae deletion strains, locus YLR262C, strain YPT6 (second series), stronger effect = lower value", "value": 1.14}, {"measurement": "normalized growth", "setting": "S. cerevisiae deletion strains, locus YLR262C, strain YPT6, stronger effect = lower value", "value": 1.21}, {"measurement": "normalized growth", "setting": "S. cerevisiae deletion strains, locus YLR268W, strain sec22, stronger effect = lower value", "value": 1.02}, {"measurement": "normalized growth", "setting": "S. cerevisiae deletion strains, locus YLR320W, strain mms22, stronger effect = lower value", "value": 0.97}, {"measurement": "normalized growth", "setting": "S. cerevisiae deletion strains, locus YLR330W, strain CHS5, stronger effect = lower value", "value": 1.02}, {"measurement": "normalized growth", "setting": "S. cerevisiae deletion strains, locus YLR342W, strain FKS1 (second series), stronger effect = lower value", "value": 0.989}, {"measurement": "normalized growth", "setting": "S. cerevisiae deletion strains, locus YLR342W, strain FKS1, stronger effect = lower value", "value": 1.03}, {"measurement": "normalized growth", "setting": "S. cerevisiae deletion strains, locus YLR357W, strain rsc2, stronger effect = lower value", "value": "1.18 [resistant] (active)"}, {"measurement": "normalized growth", "setting": "S. cerevisiae deletion strains, locus YLR370C, strain arc18, stronger effect = lower value", "value": 1.03}, {"measurement": "normalized growth", "setting": "S. cerevisiae deletion strains, locus YLR371W, strain rom2, stronger effect = lower value", "value": 1.01}, {"measurement": "normalized growth", "setting": "S. cerevisiae deletion strains, locus YLR384C, strain iki3, stronger effect = lower value", "value": 1.01}, {"measurement": "normalized growth", "setting": "S. cerevisiae deletion strains, locus YLR418C, strain cdc73, stronger effect = lower value", "value": "0.798 (active)"}, {"measurement": "normalized growth", "setting": "S. cerevisiae deletion strains, locus YML016C, strain PPZ1, stronger effect = lower value", "value": 0.996}, {"measurement": "normalized growth", "setting": "S. cerevisiae deletion strains, locus YML032C, strain rad52, stronger effect = lower value", "value": 1.01}, {"measurement": "normalized growth", "setting": "S. cerevisiae deletion strains, locus YML120C, strain ndi1, stronger effect = lower value", "value": 0.986}, {"measurement": "normalized growth", "setting": "S. cerevisiae deletion strains, locus YML124C, strain tub3, stronger effect = lower value", "value": 1.02}, {"measurement": "normalized growth", "setting": "S. cerevisiae deletion strains, locus YMR058W, strain fet3, stronger effect = lower value", "value": 1}, {"measurement": "normalized growth", "setting": "S. cerevisiae deletion strains, locus YMR078C, strain ctf18, stronger effect = lower value", "value": 1.01}, {"measurement": "normalized growth", "setting": "S. cerevisiae deletion strains, locus YMR125W, strain sto1, stronger effect = lower value", "value": "1.16 [resistant] (active)"}, {"measurement": "normalized growth", "setting": "S. cerevisiae deletion strains, locus YMR129W, stronger effect = lower value", "value": 1.01}, {"measurement": "normalized growth", "setting": "S. cerevisiae deletion strains, locus YMR205C, strain PFK2, stronger effect = lower value", "value": 0.919}, {"measurement": "normalized growth", "setting": "S. cerevisiae deletion strains, locus YMR223W, strain ubp8, stronger effect = lower value", "value": 1.02}, {"measurement": "normalized growth", "setting": "S. cerevisiae deletion strains, locus YMR231W, strain pep5, stronger effect = lower value", "value": 0.992}, {"measurement": "normalized growth", "setting": "S. cerevisiae deletion strains, locus YMR263W, strain SAP30, stronger effect = lower value", "value": 1.04}, {"measurement": "normalized growth", "setting": "S. cerevisiae deletion strains, locus YMR307W, strain GAS1, stronger effect = lower value", "value": 0.99}, {"measurement": "normalized growth", "setting": "S. cerevisiae deletion strains, locus YNL067W, strain RPL9B, stronger effect = lower value", "value": 1.04}, {"measurement": "normalized growth", "setting": "S. cerevisiae deletion strains, locus YNL071W, strain lat1, stronger effect = lower value", "value": 0.922}, {"measurement": "normalized growth", "setting": "S. cerevisiae deletion strains, locus YNL128W, strain TEP1, stronger effect = lower value", "value": 1.03}, {"measurement": "normalized growth", "setting": "S. cerevisiae deletion strains, locus YNL153C, strain GIM3, stronger effect = lower value", "value": 1.03}, {"measurement": "normalized growth", "setting": "S. cerevisiae deletion strains, locus YNL209W, strain ssb2, stronger effect = lower value", "value": 1.01}, {"measurement": "normalized growth", "setting": "S. cerevisiae deletion strains, locus YNL233W, strain BNI4, stronger effect = lower value", "value": 1.03}, {"measurement": "normalized growth", "setting": "S. cerevisiae deletion strains, locus YNL248C, strain rpa49, stronger effect = lower value", "value": 0.992}, {"measurement": "normalized growth", "setting": "S. cerevisiae deletion strains, locus YNL250W, strain rad50, stronger effect = lower value", "value": 1.03}, {"measurement": "normalized growth", "setting": "S. cerevisiae deletion strains, locus YNL271C, strain bni1, stronger effect = lower value", "value": 1.02}, {"measurement": "normalized growth", "setting": "S. cerevisiae deletion strains, locus YNL298W, strain CLA4, stronger effect = lower value", "value": 1.03}, {"measurement": "normalized growth", "setting": "S. cerevisiae deletion strains, locus YNL307C, strain MCK1, stronger effect = lower value", "value": 0.981}, {"measurement": "normalized growth", "setting": "S. cerevisiae deletion strains, locus YNL322C, strain KRE1 (second series), stronger effect = lower value", "value": 1.04}, {"measurement": "normalized growth", "setting": "S. cerevisiae deletion strains, locus YNL322C, strain KRE1, stronger effect = lower value", "value": 1.04}, {"measurement": "normalized growth", "setting": "S. cerevisiae deletion strains, locus YNR049C, strain mso1, stronger effect = lower value", "value": 1.02}, {"measurement": "normalized growth", "setting": "S. cerevisiae deletion strains, locus YNR052C, strain pop2, stronger effect = lower value", "value": 1.02}, {"measurement": "normalized growth", "setting": "S. cerevisiae deletion strains, locus YOL006C, strain TOP1, stronger effect = lower value", "value": 1}, {"measurement": "normalized growth", "setting": "S. cerevisiae deletion strains, locus YOL012C, strain htz1", "value": 0.89}, {"measurement": "normalized growth", "setting": "S. cerevisiae deletion strains, locus YOL147C, strain pex11, stronger effect = lower value", "value": 1}, {"measurement": "normalized growth", "setting": "S. cerevisiae deletion strains, locus YOR001W, strain rrp6, stronger effect = lower value", "value": 0.983}, {"measurement": "normalized growth", "setting": "S. cerevisiae deletion strains, locus YOR061W, strain CKA2, stronger effect = lower value", "value": 1.03}, {"measurement": "normalized growth", "setting": "S. cerevisiae deletion strains, locus YOR069W, strain VPS5, stronger effect = lower value", "value": 1.01}, {"measurement": "normalized growth", "setting": "S. cerevisiae deletion strains, locus YOR070C, strain gyp1, stronger effect = lower value", "value": 1.01}, {"measurement": "normalized growth", "setting": "S. cerevisiae deletion strains, locus YOR080W, strain dia2, stronger effect = lower value", "value": 1.03}, {"measurement": "normalized growth", "setting": "S. cerevisiae deletion strains, locus YOR083W, strain WHI5, stronger effect = lower value", "value": 0.976}, {"measurement": "normalized growth", "setting": "S. cerevisiae deletion strains, locus YOR106W, strain vam3, stronger effect = lower value", "value": 0.958}, {"measurement": "normalized growth", "setting": "S. cerevisiae deletion strains, locus YOR136W, strain idh2, stronger effect = lower value", "value": 1}, {"measurement": "normalized growth", "setting": "S. cerevisiae deletion strains, locus YOR144C, strain elg1, stronger effect = lower value", "value": 1.02}, {"measurement": "normalized growth", "setting": "S. cerevisiae deletion strains, locus YOR184W, strain ser1, stronger effect = lower value", "value": 1}, {"measurement": "normalized growth", "setting": "S. cerevisiae deletion strains, locus YOR265W, strain rbl2, stronger effect = lower value", "value": 1.04}, {"measurement": "normalized growth", "setting": "S. cerevisiae deletion strains, locus YOR270C, strain vph1, stronger effect = lower value", "value": 0.865}, {"measurement": "normalized growth", "setting": "S. cerevisiae deletion strains, locus YOR290C, strain snf2, stronger effect = lower value", "value": 0.928}, {"measurement": "normalized growth", "setting": "S. cerevisiae deletion strains, locus YOR316C, strain cot1, stronger effect = lower value", "value": 1.01}, {"measurement": "normalized growth", "setting": "S. cerevisiae deletion strains, locus YPL051W, strain arl3, stronger effect = lower value", "value": 0.987}, {"measurement": "normalized growth", "setting": "S. cerevisiae deletion strains, locus YPL055C, strain LGE1, stronger effect = lower value", "value": 1.03}, {"measurement": "normalized growth", "setting": "S. cerevisiae deletion strains, locus YPL078C, strain atp4, stronger effect = lower value", "value": 0.973}, {"measurement": "normalized growth", "setting": "S. cerevisiae deletion strains, locus YPL106C, strain sse1, stronger effect = lower value", "value": 1.14}, {"measurement": "normalized growth", "setting": "S. cerevisiae deletion strains, locus YPL240C, strain hsp82, stronger effect = lower value", "value": 1}, {"measurement": "normalized growth", "setting": "S. cerevisiae deletion strains, locus YPL241C, strain CIN2, stronger effect = lower value", "value": 1.02}, {"measurement": "normalized growth", "setting": "S. cerevisiae deletion strains, locus YPR119W, strain clb2, stronger effect = lower value", "value": 1.01}, {"measurement": "normalized growth", "setting": "S. cerevisiae deletion strains, locus YPR141C, strain kar3, stronger effect = lower value", "value": 1.03}, {"measurement": "normalized growth", "setting": "S. cerevisiae deletion strains, locus YPR163C, strain tif3, stronger effect = lower value", "value": 1.03}, {"measurement": "normalized growth", "setting": "S. cerevisiae deletion strains, locus YPR167C, strain met16, stronger effect = lower value", "value": 1.02}, {"measurement": "normalized growth", "setting": "S. cerevisiae deletion strains, strain wtn01, stronger effect = lower value", "value": 1.02}, {"measurement": "normalized growth", "setting": "S. cerevisiae strains, strain wild type, stronger effect = lower value", "value": 1.03}]}
